In PubChem BioAssay (NCI):
The panel holds about 83,000 compounds, 20% with a hit somewhere; the sample as a whole holds those more often.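 Note: values are percent growth. 100 is the growth of untreated cells, values between 100 and 0 indicate rising inhibition; between -100 and 0 indicates cell death.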 Active and inactive are the calls of the source. Rule for the calls: active = growth percent below 10; inactive = the rest.

Key:
Assay in all cases: NCI-60 one-dose screen, 48 h (100 = growth as untreated, 0 = no growth, -100 = all killed)
Conditions in all cases: 10 µM unless noted
[1] = tested on: T-47D breast
[2] = tested on: BT-549 breast
[3] = tested on: MDA-MB-435 melanoma
[4] = tested on: SW-620 colon
[5] = tested on: MCF7 breast
[6] = tested on: HCT-116 colon
[7] = tested on: HCC-2998 colon
[8] = tested on: KM12 colon

Measured: growth

COc1ccc(-n2cc(-c3cc(OC)c(OC)c(OC)c3)n(C(C)=O)c2=O)cc1
inactive: [1] 77.2% | [2] 100% | [3] 84.3% | [4] 98.1% | [5] 71.5% | [6] 94% | [7] 108% | [8] 85%

COc1ccc(C(=O)/C=C/c2ccc(OCc3ccccc3)c(OC)c2)cc1OC
inactive: [1] 47.4% | [2] 51.8% | [3] 61% | [4] 12.9% | [5] 22.5% | [6] 18.2% | [8] 36.5%

C=C(C)[C@@H]1CC[C@]2(CO)CC[C@]3(C)[C@H](CC[C@@H]4[C@@]5(C)CCCNC(C)(C)[C@@H]5CC[C@]43C)[C@@H]12
active: [4] -66.5% | [5] -12.6% | [6] -78.9%
inactive: [1] 36.5% | [2] 77.1% | [3] 13.5% | [8] 23.2%

O=C(O)/C=C\C(=O)N1C/C(=C\c2ccccc2Cl)C(=O)/C(=C/c2ccccc2Cl)C1
active: [1] 7.54% | [2] -57% | [3] -11.3% | [4] -50% | [5] 3.37% | [6] -97.2% | [7] -91.8% | [8] -71.9%

Cc1nn(-c2ccccc2)c(N2CCOCC2)c1/C=N/N=c1\sc2ccccc2n1C
inactive: [1] 51.7% | [2] 81.5% | [3] 92.1% | [4] 82.7% | [5] 68.5% | [6] 49.6% | [8] 81.4%

CCNC(=S)NNC(=O)c1cc2ccc1CCc1ccc(cc1)CC2
inactive: [1] 95.8% | [2] 102% | [3] 100% | [4] 101% | [5] 93.6% | [6] 92.5% | [8] 102%

CNC(=O)c1c(NC(=O)c2ccc(C(C)C)cc2)sc2c(CN(C)C)c(O)ccc12
inactive: [1] 80.6% | [2] 87.9% | [3] 89.8% | [4] 17.2% | [5] 68.6% | [6] 46.1% | [8] 66.2%

Cn1c(COC(=O)NCCn2ccnc2)nc2c(N3CCOCC3)nc(-c3ccccc3)nc21
active: [1] -36.1% | [2] -78.2% | [3] -91.2% | [4] -68.8% | [5] -67% | [6] -74.6% | [8] -69.3%

O=C1CCC(NC(=S)Nc2ccccc2)N1 (stereo unspecified)
inactive: [1] 103% | [2] 114% | [3] 109% | [4] 107% | [5] 97.3% | [6] 97.6% | [7] 98.7% | [8] 98%

OC(c1ccccc1)c1ccccn1 (stereo unspecified)
inactive: [1] 87.4% | [2] 93.4% | [3] 104% | [4] 102% | [5] 102% | [6] 103% | [8] 102%

Cc1ccc2[nH]c(=S)n(-c3ccc(S(=O)(=O)Nc4ccc(Cl)nn4)cc3)c(=O)c2c1
inactive: [1] 96.7% | [2] 83.3% | [3] 102% | [4] 96.2% | [5] 95% | [6] 39.7% | [8] 104%

O=C(CCN1CCCC1)Nc1ccc2c(NCc3ccc(F)cc3)c3ccccc3nc2c1
inactive: [2] 18.5%
active: [1] -5.76% | [3] -53.4% | [4] -31.3% | [5] -12.2% | [6] -29.9% | [8] -6.48%

CC(=O)O[C@]1(C(C)=O)CC[C@H]2[C@@H]3C=C(Cl)C4=CC(=O)CC[C@]4(C)[C@H]3CC[C@@]21C
inactive: [1] 97.1% | [2] 94.5% | [3] 113% | [4] 115% | [5] 112% | [6] 96.7% | [7] 103% | [8] 109%

O=C1OC(=O)C2C1CC=CC2c1ccccc1 (stereo unspecified)
inactive: [1] 91.5% | [2] 93.1% | [3] 102% | [4] 86.7% | [5] 89% | [6] 97.3% | [7] 79.9% | [8] 84.8%

COc1ccc(C2=C(c3ccccc3)c3ccc(OC(C)=O)cc3OC2(C)C)cc1
inactive: [1] 83.9% | [2] 140% | [3] 80.5% | [4] 82.1% | [5] 93.9% | [6] 88.9% | [7] 86.5% | [8] 52.7%

OC1(c2ccc(Cl)c(C(F)(F)F)c2)CCN(CCCC(c2ccc(F)cc2)c2ccc(F)cc2)CC1
active: [1] -62.1% | [2] -92.8% | [3] -91.6% | [4] -100% | [5] -90.3% | [6] -92.3% | [7] -97.2% | [8] -99.2%

CC1=CC2(C)/C=C(C)/C=C\CC(O)/C=C3/C=CC(=C4C(=O)OC2(CC1C)C4=O)OC3 (stereo unspecified)
inactive: [8] 10.2%
active: [1] -33.9% | [2] -17.1% | [3] -50.1% | [4] -88.5% | [5] -21.9% | [6] -100%

Cc1ccc(Nc2cc(=S)nc(N)[nH]2)cc1C
inactive: [1] 89.2% | [2] 95.9% | [3] 103% | [4] 96.7% | [5] 88.5% | [6] 90.1% | [8] 102%

C=C1C(=O)O[C@H]2[C@H]1CC/C(COC(=O)NCCc1c[nH]c3ccc(Cl)cc13)=C\CC[C@@]1(C)O[C@@H]21
inactive: [8] 11.3%
active: [1] -40% | [2] -52.9% | [3] -91.5% | [4] -87.4% | [5] 8.5% | [6] -88.9%

O=C(Nc1cccc(Cl)c1)c1cc(Cl)ccc1O
active: [1] -11.9% | [2] -6.47% | [3] 5.73% | [4] 6.44% | [5] 4.21% | [6] 6.01% | [8] 5.13%

CCc1c(Nc2ccc(C)cc2)nc(N)[nH]c1=O
inactive: [1] 96.4% | [2] 101% | [3] 106% | [4] 109% | [5] 93.7% | [6] 98.6% | [8] 102%

CC(=O)N1c2ccccc2NC2=C(C(=O)N(Cc3ccccc3)C2(C)C)C1c1ccco1 (stereo unspecified)
inactive: [1] 35.1% | [2] 47.6% | [4] 21.7% | [5] 15.3% | [8] 14.8%
active: [3] -56.2% | [6] 7.52% | [7] 3.73%

Cc1cc(C(=O)Nc2ncnc3nc[nH]c23)no1
inactive: [1] 103% | [2] 106% | [3] 102% | [4] 96.1% | [5] 93.3% | [6] 105% | [7] 104% | [8] 99.5%

CCN(CC)CCCC(C)Nc1c2c(nc3ccc(OC)cc13)CCCC2 (stereo unspecified)
inactive: [1] 113% | [2] 101% | [3] 103% | [4] 103% | [5] 91.4% | [6] 73.6% | [7] 103% | [8] 106%

COc1cccc(C(Cc2ccccc2)Nc2ccccc2)c1OC (stereo unspecified)
inactive: [1] 80.6% | [2] 101% | [3] 105% | [4] 95.1% | [5] 102% | [6] 77% | [7] 91.2% | [8] 99.6%

COc1ccc(-c2nc3sccn3c2/C=C/C(=O)c2cc(OC)c(OC)c(OC)c2)cc1
inactive: [1] 30.5% | [2] 46.9% | [3] 29.8% | [4] 72.5% | [5] 17.2% | [6] 42% | [8] 35.8%

COc1nc(N)nc(-n2c(-c3ccc(C)cc3)nc3ccccc32)c1NCc1ccc(C)cc1
inactive: [1] 79% | [2] 101% | [3] 102% | [4] 98.1% | [5] 91.8% | [6] 84.5% | [8] 89.6%

CC(=O)N1N=C(c2cccc(Nc3ccncc3)c2)CC1c1ccccc1 (stereo unspecified)
inactive: [1] 80.4% | [2] 58.2% | [3] 89.1% | [4] 93.6% | [5] 81.3% | [8] 101%
active: [6] -24.4%

CC1(c2ccccc2)NC(=O)N(CC(=O)Nc2cccc(I)c2)C1=O (stereo unspecified)
inactive: [1] 81.5% | [3] 102% | [4] 92.2% | [5] 85.5% | [6] 97.5% | [7] 106% | [8] 90.9%

O=C(Nc1ccc(Cl)cc1)Nc1ccc(Cl)c(Cl)c1
inactive: [2] 43.3% | [4] 14.4%
active: [1] -12.2% | [3] 7.4% | [5] -4.33% | [6] 5.23% | [8] 6.34%

FC(F)(F)c1cccc(Nc2ccccc2)c1
inactive: [1] 101% | [2] 98.2% | [3] 101% | [4] 101% | [5] 93.5% | [6] 95.2% | [8] 102%

Cn1c(COC(=O)N2CCCCC2)nc2c(N3CCOCC3)nc(-c3ccccc3)nc21
active: [1] -38.4% | [2] -37.7% | [3] -81.9% | [4] -69.1% | [5] -65.3% | [6] -59.3% | [8] -73.8%

O=CNc1cc(Cl)cc(Cl)c1
inactive: [1] 100% | [2] 99.4% | [3] 107% | [4] 103% | [5] 98.3% | [6] 100% | [8] 101%

O=C(Nc1sc2c(c1C(=O)O)CCCC2)c1cccc(C(F)(F)F)c1
inactive: [1] 73.4% | [2] 93.1% | [3] 86.2% | [4] 90.6% | [5] 63.5% | [6] 80.2% | [8] 89.9%

NC(=O)CN1CCN(c2ccccc2Cl)CC1
inactive: [1] 96.9% | [2] 99.2% | [3] 103% | [5] 102% | [6] 100% | [7] 101% | [8] 109%
